Compound activity (PubChem)
KDM5B inh – blocks human KDM5B histone demethylase activity; Q9UGL1; Potency, µM (doses to about 57.7 µM), usual class: inhibitors; KDM5B demethylase, FDH-coupled NADH fluorescence (FDH is formaldehyde dehydrogenase); 220,000 tested, 2.6% active; AID 1347165; further: potency means the concentration at half of the fitted maximal effect; 0% is about no effect; nearly all actives have a fitted effect of over 70% in size
Target sequence (Q9UGL1 whole entry, looked up): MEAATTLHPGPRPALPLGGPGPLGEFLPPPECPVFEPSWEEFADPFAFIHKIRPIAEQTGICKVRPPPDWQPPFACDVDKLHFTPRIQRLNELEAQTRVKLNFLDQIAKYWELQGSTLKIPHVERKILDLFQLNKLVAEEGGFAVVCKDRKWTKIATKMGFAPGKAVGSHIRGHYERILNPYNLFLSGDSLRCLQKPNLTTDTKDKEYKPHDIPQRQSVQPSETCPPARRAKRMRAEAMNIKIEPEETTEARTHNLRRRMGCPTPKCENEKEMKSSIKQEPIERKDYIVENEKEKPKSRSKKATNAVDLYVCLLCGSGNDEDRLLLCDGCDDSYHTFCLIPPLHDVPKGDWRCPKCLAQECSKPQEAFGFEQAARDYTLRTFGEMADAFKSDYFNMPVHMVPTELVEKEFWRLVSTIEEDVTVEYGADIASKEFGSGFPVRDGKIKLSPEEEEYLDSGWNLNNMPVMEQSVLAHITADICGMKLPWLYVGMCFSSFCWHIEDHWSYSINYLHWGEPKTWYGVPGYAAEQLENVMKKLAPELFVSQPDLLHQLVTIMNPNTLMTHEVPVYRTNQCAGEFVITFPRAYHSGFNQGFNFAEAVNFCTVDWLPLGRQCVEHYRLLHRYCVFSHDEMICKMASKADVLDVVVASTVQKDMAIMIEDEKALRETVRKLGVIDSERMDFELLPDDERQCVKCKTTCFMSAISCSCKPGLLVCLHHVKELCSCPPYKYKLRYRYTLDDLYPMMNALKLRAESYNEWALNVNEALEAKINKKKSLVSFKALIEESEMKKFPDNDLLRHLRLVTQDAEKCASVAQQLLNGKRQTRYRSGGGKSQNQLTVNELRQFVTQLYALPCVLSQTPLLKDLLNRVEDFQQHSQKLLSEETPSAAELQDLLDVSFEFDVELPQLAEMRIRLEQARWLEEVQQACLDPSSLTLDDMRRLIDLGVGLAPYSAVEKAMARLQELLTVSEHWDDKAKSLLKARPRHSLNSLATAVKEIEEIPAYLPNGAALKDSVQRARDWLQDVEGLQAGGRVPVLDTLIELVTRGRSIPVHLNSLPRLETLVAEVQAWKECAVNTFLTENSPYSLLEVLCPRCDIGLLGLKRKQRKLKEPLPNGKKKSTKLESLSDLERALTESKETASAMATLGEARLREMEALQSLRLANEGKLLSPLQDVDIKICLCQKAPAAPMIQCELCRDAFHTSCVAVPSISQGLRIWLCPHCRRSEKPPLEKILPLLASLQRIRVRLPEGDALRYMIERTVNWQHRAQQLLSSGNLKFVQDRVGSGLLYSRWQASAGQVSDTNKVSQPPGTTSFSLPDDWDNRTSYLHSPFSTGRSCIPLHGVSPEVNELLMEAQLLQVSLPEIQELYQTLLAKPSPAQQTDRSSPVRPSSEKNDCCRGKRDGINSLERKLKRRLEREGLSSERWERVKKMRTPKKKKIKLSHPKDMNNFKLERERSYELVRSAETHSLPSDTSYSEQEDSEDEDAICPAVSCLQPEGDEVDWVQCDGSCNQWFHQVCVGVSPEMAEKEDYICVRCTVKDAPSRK
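Here, H3K4me3 peptide (12.5 µM in substrate mix) is demethylated by KDM5BΔAP, 200 nM final, after 10 min compound exposure. Formaldehyde product is coupled through FDH (0.25 U/mL in mix) to NADH fluorescence; 30-min ΔRFU feeds dose-response curves.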
SNCA viab count – counter-screen for SNCA expression inhibitors: cell viability | HEK-293-SNCA-luc viability, GF-AFC fluorescence, 24 h | Potency, µM (series often up to 57.1 µM), for the others: at the highest dose activity change, negative = cytotoxicity, most hits filed as cytotoxic | 150,000 tested, 0.12% active | AID 1671193;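 further: potency means the concentration at half of the fitted maximal effect; 0% = DMSO-treated cells and -100% = medium-only wells without cells; nearly all actives have a fitted effect of over 30% in size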
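HEK-293-SNCA-luc cells (1500/well) plated 24 h, then exposed 24 h to a dilution series; GF-AFC added 30 min at 37C, fluorescence 405/540 nm; normalised to medium-only and DMSO wells, Hill fit.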
SNCA expr inhib – reduces expression of the alpha-synuclein gene; HEK-293 SNCA-luciferase knock-in, luminescence, 24 h; Potency, µM (doses to about 57.2 µM), inactives show at the highest dose activity change, negative = inhibition, actives largely listed as inhibitors; 140,000 tested, 0.17% active;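 further: potency means the concentration at half of the fitted maximal effect; plate controls were DMSO cells for no effect and cell-free wells for full effect; nearly all actives have a fitted effect of over 45% in size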
IP6K1 inhibitor – inhibitors of human IP6K1; Q92551; IP6K1 kinase, ADP-Glo luminescence, 2 h; hits give low values; activity change, % (series mostly up to about 58 µM); 140,000 tested, 0.81% active; AID 1645851; in the data active means activity change below about -25%; further: on the % scale 0 is the no-effect control and ±100 the full control effect
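ADP-Glo luminescence measures ADP made by human IP6K1 during a 2 h RT reaction with ATP/IP6 (mix at 1.3 mM/130 uM); top library doses 57.5 and 19.1 uM final.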
Starred values were filed as active, the others as inactive; i = inactive; ? = inconclusive; / = no result given; [ ] = dose if it differs, or a comment. Most compounds without a hit are left out; they make up all but 2.9% or so of the library. Unless noted, the call rests on the fitted dose curve; in most records, active means well fitted curve in the direction sought with a large enough effect; inconclusive means small, poorly fitted or top-dose-only effect, or another doubt; inactive means no such curve, though single readings can be large; an effect the other way counts as inactive or inconclusive.

SMILES	KDM5B inh	SNCA viab count	SNCA expr inhib	IP6K1 inhibitor
CC1(CNc2ccccc2)COc2ccc(C(=O)NCc3ccc(F)cc3)cc2N1 (stereo not drawn)	32µM*	?	-28%[87.6 µM]	3
O=C(c1cccc2nccnc12)N1CCOC(C(F)(F)F)C1 (stereo not drawn)	i	-1%	-11%	14
NC(=O)CO[C@@H]1CO[C@H]2[C@@H]1OC[C@@H]2NC(=O)Nc1cccc2ccccc12	28µM*	4%[87.6 µM]	-16%[87.6 µM]	-13
COCCCn1c(C)cc(C(=O)N2CCCC(c3[nH]ccc3C(N)=O)C2)c1C (stereo not drawn)	18µM*	11%[12.5 µM]	?	14
COc1ccc(-c2ccc(C(=O)NC(C)C)c(Cl)c2)nn1	/	/	/	-11
O=C(c1ccc2c(c1)OCO2)N1CCN(c2nnc3ccccn23)CC1	25µM*	12%	-6%	13
Cc1cccc(OCC(=O)N2CCCN(c3cc(-c4ccc(Cl)cc4)[nH]n3)CC2)c1	14µM*	?	?	9
O=C1[C@@H]2C[C@@H](CN2Cc2ccccc2)Oc2ccccc2N1CC1CC1	i	-7%[87.6 µM]	7%[87.6 µM]	9
CCC(COC)NC(=O)c1c(C)noc1-c1cc(OC)c(OC)c(OC)c1 (stereo not drawn)	28µM*	3%	0%	14
CC(C)Nc1nccc(C2(c3ccccc3Cl)CCNCC2)n1	?	-1%	12%	-3
Cc1nnnn1Cc1ccc(C(=O)N2CCc3nc(-c4cn[nH]c4)[nH]c3C2)cc1	i	9%	-4%	5
O=C(NC1CCC1)c1ccc2nccn2c1	?	-1%[87.6 µM]	-17%[87.6 µM]	-6
O=C1NCCN2CC3(CCN(C(=O)Nc4ccccc4)CC3)CC12 (stereo not drawn)	?	-7%	-6%	5
O=C(c1ccccc1)N1CCC2(CC1)NCc1ccccc1NC2=O	89µM*	1%	-1%	16
CC(C)c1noc(-c2cccn3c(CNC(=O)c4ccccc4F)nnc23)n1	?	-2%	?	6
O=C(c1cc(F)ccc1F)N1CCCC(c2nn[nH]n2)C1 (stereo not drawn)	i	1%	-8%	-11
CCc1nc2ccccc2c(C(=O)OCC(=O)NC(=O)NC(C)C)c1C	i	/	/	/
N#Cc1ccc([S+](=O)([O-])N2CCC3(CC2)OCCN(CC2CCOCC2)C3=O)cc1	32µM*	4%[87.6 µM]	-19%[87.6 µM]	-3
CNc1cc(C)nc(N2C[C@H]3CN(C(=O)N(C)C)C[C@@]3(C(=O)O)C2)n1	22µM*	0%	27%	11
CCN(CC)C(=O)Cn1nc(-c2ccc(C)cc2)c2ccccc2c1=O	i	/	/	/
COc1ccc(-c2cn3nc(N4CCCC(C(=O)NCCc5cccs5)C4)sc3n2)cc1 (stereo not drawn)	i	/	/	/
O=C(NC1CCCCCC1)c1ccc2nccn2c1	28µM*	-10%[87.6 µM]	150%[87.6 µM]	0
CC(=O)Oc1ccccc1C(=O)Nc1ccc2c(c1)CN(Cc1ccc(Cl)cc1)C(=O)C(C)O2 (stereo not drawn)	35µM*	3%	11%	19
Cc1cc(C(=O)N[C@H]2[C@H](O)[C@H](O)C[C@@H]2c2ccc(N3CCOCC3)nc2)nn1C	32µM*	-6%[87.6 µM]	37%[87.6 µM]	7
O=C(NCc1ccc(F)cc1)c1ccc2oc(-c3ccncc3)nc2c1	/	-3%	52%	-4
SMILES	KDM5B inh	SNCA viab count	SNCA expr inhib	IP6K1 inhibitor
O=c1cc(N2CCOCC2)oc2c(-c3ccc(F)c(Cl)c3)nccc12	20µM*	1%[87.6 µM]	?	-20
CC(C)C(=O)N1Cc2ccccc2CC2(CCCCN2Cc2ccncc2)C1 (stereo not drawn)	i	-4%	-14%	-9
O=C([C@@H]1C[C@@H](c2ccc(F)cc2)N(Cc2ccccc2)C1)N1CCN(c2ccccn2)CC1	?	-11%	-24%	11
CCc1ccc(CNC(=O)C2COc3ccc(OC)cc3C2)cc1 (stereo not drawn)	i	6%	10%	-1
CCc1ccc(OC(=O)c2cc(OC)c(OC)c(OC)c2)c(Br)c1	i	/	/	/
CCc1noc(-c2cccn3c(CNC(=O)c4ccc(F)cc4Cl)nnc23)n1	?	7%	3%	2
O=C(O)COCC(=O)N[C@H]1CCN2C(=O)c3cc(-c4ccc(Cl)cc4)ccc3NC(=O)[C@H]12	?	1%	0%	-3
CN(C)S(=O)(=O)N(CC(=O)Nc1ccc(Cl)c(Cl)c1)c1ccccc1	i	/	/	/
COc1ccc(CN2Cc3[nH]cnc3C[C@H]2C(=O)N(C)Cc2ccccc2)c2ccccc12	i	?	-22%	-7
CN(C)Cc1nnc(C2CC(NC(=O)c3ccc4c(c3)CCC4)C2)n1C (stereo not drawn)	i	-11%	0%	18
O=C(NCCc1cnc[nH]1)c1cc(-c2ccccc2F)cc2c1OCCN2Cc1cccnc1	22µM*	?	-2%	-16
COc1ccc(NS(=O)(=O)c2cc(C(=O)N3CCCCC3)cs2)cc1	i	/	/	/
COc1ccc(Nc2ccc3c(n2)CN(Cc2ccccc2F)C(=O)CO3)cc1	35µM*	?	14%[87.6 µM]	-25
COc1ccccc1NC1(c2nnnn2-c2ccccc2)CCCCC1	i	/	/	/
CCCS(=O)(=O)Nc1ccc2n(c1=O)C[C@H]1C[C@@H]2CN(C(=O)c2ccc(-c3ccccc3)cc2)C1	20µM*	1%	38%	-10
Cc1ccccc1-c1nc2cnccn2c1NCCC(=O)NCc1ccco1	32µM*	?	-5%	-5
COCC(C)Nc1nccc(C2(c3ccccc3Cl)CCNCC2)n1 (stereo not drawn)	22µM*	-8%	9%	5
CN(C)C[C@@H]1CN(c2ncccn2)C[C@H]1NC(=O)c1cnco1	32µM*	-10%	-25%	2
COC(=O)c1ccc(C)c(NC(=O)c2cnccn2)c1	i	/	/	/
Cc1ccc(/C=C(/C#N)c2nc3ccccc3[nH]2)cc1	i	/	/	/
CCNc1c(NC(=O)Nc2cccc(Cl)c2)c(=O)oc2ccccc12	i	/	/	/
c1coc(-c2ccnc3nc(-c4cccs4)nn23)c1	28µM*	-7%	8%	2
CC(C)c1ccc(-c2nc3c([nH]2)c(=O)n(C)c(=O)n3C)cc1	i	/	/	/
COC(=O)c1ccccc1NC(=O)N1CCC[C@@H](O)[C@H](NC(=O)c2ccc(OCc3c(C)noc3C)cc2)C1	22µM*	-7%	-11%	12
Fc1ccccc1-c1cnc2n[nH]c(-c3ccccc3)c2n1	32µM*	-13%[87.6 µM]	?	6
COc1ccc(-c2cc(C(=O)NC3CC3)c3c(C4CCCNC4)noc3n2)cc1 (stereo not drawn)	79µM*	6%	10%	-3
CN1CCOC[C@H]2CCN(C(=O)c3ccco3)C[C@H]21	i	-6%	-8%	-1
COc1ccc2[nH]c(CNc3cc(C4CC(N)C4)nc(C)n3)cc2c1 (stereo not drawn)	20µM*	1%	11%	-11
Clc1cccc(CN2CC(CNc3cccnc3)C3(C2)CN(c2ccccc2)C3)c1 (stereo not drawn)	32µM*	-18%[87.6 µM]	?	-2
